ALDH1A1 block = ALDH1A1 (human) enzyme inhibition | P00352 | Purified ALDH1A1, NADH fluorescence, propionaldehyde substrate | Potency, µM (titrated, usually from 75.3 µM), without a hit: top-dose activity, negative = inhibition, usual class: inhibitors | actives 7.3% (n = 220,000);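 further: potency means the concentration at half of the fitted maximal effect; plate controls were no enzyme wells and a reference inhibitor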
Lamin A splicing = modulators of lamin A splicing | HeLa LMNA splicing GFP/RFP minigene ratio, 48 h | Potency, µM (series often up to 46.1 µM), for inactives: top-dose ratio change, negative = inhibition, usual class: inhibitors | actives 0.01% (n = 200,000) | AID 1487; active means well fitted inhibition curve with a large enough effect in the signal ratio, with a control signal flat, not every such curve was filed as active; inconclusive means small, poorly fitted or top-dose-only effect, or effect the other way, or a change in a side signal; the % refers to the signal ratio; further: potency means the concentration at half of the fitted maximal effect
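Read-out is the ratio of GFP to DsRed2 object intensity, acquired by 488 nm laser-scanning cytometry on HeLa lamin A-EGFP minigene reporter cells. Compound incubation 48 hrs at 37 °C in Opti-MEM with 2% FBS; DMSO 0.5% final.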
12-hLO inh = 12-hLO (ALOX12) enzyme inhibition | P18054 | purified 12-hLO, xylenol orange hydroperoxide absorbance | Potency, µM (series often up to 57.1 µM), without a hit: at the top dose activity change, negative = inhibition, hits mostly inhibitors | actives 0.12% (n = 150,000); active means well fitted inhibition curve with a large enough effect; inconclusive means small, poorly fitted or top-dose-only effect; further: potency means the concentration at half of the fitted maximal effect; nearly all actives have a fitted effect of over 55% in size
Target sequence (P18054 whole entry, looked up): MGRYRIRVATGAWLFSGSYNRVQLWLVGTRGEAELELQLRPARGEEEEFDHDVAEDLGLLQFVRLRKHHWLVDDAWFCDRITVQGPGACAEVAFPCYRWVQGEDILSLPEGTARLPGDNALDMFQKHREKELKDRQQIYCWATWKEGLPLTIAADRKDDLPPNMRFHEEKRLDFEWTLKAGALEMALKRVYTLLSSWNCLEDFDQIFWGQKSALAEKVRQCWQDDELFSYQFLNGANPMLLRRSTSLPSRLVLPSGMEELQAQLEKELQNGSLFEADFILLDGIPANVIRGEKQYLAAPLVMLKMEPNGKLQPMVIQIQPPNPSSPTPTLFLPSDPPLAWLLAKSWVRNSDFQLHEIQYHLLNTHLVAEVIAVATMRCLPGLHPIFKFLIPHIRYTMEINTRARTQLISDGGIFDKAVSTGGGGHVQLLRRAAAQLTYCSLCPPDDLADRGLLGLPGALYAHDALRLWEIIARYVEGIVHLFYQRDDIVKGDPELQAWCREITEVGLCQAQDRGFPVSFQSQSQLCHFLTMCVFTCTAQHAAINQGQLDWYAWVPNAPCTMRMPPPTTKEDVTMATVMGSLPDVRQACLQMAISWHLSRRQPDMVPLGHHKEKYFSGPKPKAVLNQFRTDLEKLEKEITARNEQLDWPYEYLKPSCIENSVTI
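Xylenol orange chromogenic assay: hydroperoxide from 12hLO oxidises Fe(II), giving red-shifted Fe(III)-XO absorbance. Conditions: 150 nM enzyme, 40 uM arachidonic acid, 25 mM Hepes pH 7.0, 0.01% Triton X-100, 30 min, room temperature.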
PNC assembly inh = blocks assembly of the perinucleolar compartment; activity change (PNC), negative = inhibition, % at 10 µM; actives 3.1% (n = 140,000); AID 2417; PC3M PTB-GFP, PNC prevalence imaging, 16 h; hits give low values;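 active means readout at or below -70, meaning at least 70% loss of cells showing the perinucleolar compartment, a nuclear body marking cancer cells; inconclusive means readout between -30 and a set limit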;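 further: plate controls were DMSO wells for no effect and camptothecin positive control wells for full effect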
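Compounds are pinned in duplicate onto adhered PC3M cells stably expressing GFP-tagged PTB and incubated 16 h at 37 C. Cells are then fixed, nuclei stained with Hoechst, and PNC-positive cells counted.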
HPGD block = HPGD (human) dehydrogenase inhibition; P15428; purified HPGD, NADH fluorescence kinetic, PGE2 substrate; Potency, µM, for inactives: at the highest dose activity change, negative = inhibition, most hits filed as inhibitors; actives 4.3% (n = 150,000); AID 894; further: potency means the concentration at half of the fitted maximal effect
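NADH formation kinetics: reaction with 30 uM PGE2 and 1 mM NAD+ (final), 20 nM enzyme, Tris-HCl pH 8 with Tween 20, after 15 min compound preincubation at room temperature. Fluorescence change, last versus first of five reads.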
* = called active by the depositor; ? = inconclusive; · = not tested or not shown; [ ] = remark or other dose. Sampled rows, rich in hits. Any-hit rate of the full collection: about 10%. Unless noted, the call rests on the fitted dose curve; in most records, active means well fitted inhibition curve with a large enough effect (not every such curve was filed as active); inconclusive means small, poorly fitted or top-dose-only effect, or another doubt; inactive means no such curve, though single readings can be large or run the other way. Unless noted, on the % scale 0 is the no-effect control and ±100 the full control effect.

SMILES	ALDH1A1 block	Lamin A splicing	12-hLO inh	PNC assembly inh	HPGD block
O=[N+]([O-])c1cc(/C=N/O)ccc1Sc1ccccc1	?	-0.5%	-15.3%	20.0	25.1µM*
CC(C)(C)OC(=O)NCCc1nnc(SCc2ccccc2Cl)o1	-2.4%	?	-3.7%	7.2	-8.2%
Cc1ccc(CCNC(=O)CCSCc2ccccc2F)cc1	·	2.4%[46 µM]	·	·	·
Cc1ccc(-c2csc(=S)[nH]2)cc1	14.1µM*	·	·	·	·
O=C/C=C/c1ccc(O)cc1	3.55µM*	-9.6%	2.0%	·	-14.2%
O=c1cc(O)c2sc3nc(-c4cccnc4)cc(C(F)(F)F)c3c2[nH]1	8.91µM*	?	-7.1%	13.9	?
CCCn1nnnc1NC(=O)CSc1ccc(Cl)cc1	5.9%	-8.0%	-7.5%	-27.2	15.8µM*
COc1ccc(C(C)C(=O)c2ccc(O)cc2O)cc1 (stereo not drawn)	-1.0%	·	-7.1%	·	-8.9%
COC(=O)[C@@]1(Cc2ccc(OC)cc2)[C@H]2c3cc(C(=O)N(C)C)n(CCN4CNCC4=O)c3C[C@H]2CN1C(=O)c1ccccc1	-9.1%	·	-0.9%	·	-15.8%
CCS(=O)(=O)CCn1c([N+](=O)[O-])cnc1C	-0.4%	?	-4.2%	4.5	-11.8%
O=C(CSC1=Nc2ccccc2N=C(c2ccc(F)cc2)C1)Nc1cc(F)ccc1F	·	-5.0%[46 µM]	·	·	·
CCc1ccc(NC(=O)C2CCCN(c3nn4cc(-c5ccc(OC)cc5)nc4s3)C2)cc1 (stereo not drawn)	·	4.8%[46 µM]	·	·	·
CCc1ccccc1NC(=O)c1ccc(=O)n(Cc2ccc(F)cc2)c1	·	6.3%[46 µM]	·	·	·
Cc1ccc(NC(=O)CSCC(=O)Nc2ncc3c(n2)CC(c2ccco2)CC3=O)cc1 (stereo not drawn)	3.98µM*	19.6%	-9.3%	-85.1*	2.4%
CC(C)c1cc(C(=O)Nc2cccc(Cl)c2)no1	-3.2%	0.6%	-1.6%	32.5	-18.0%
O=S(=O)(c1ccc(C2=CSC3=NCCN23)cc1)N1CCOCC1	15.8µM*	3.2%	-5.2%	-8.4	?
COc1cc(NC(=O)CCn2nc(C)c(S(=O)(=O)N3CCCCC3)c2C)cc(OC)c1OC	·	-13.5%[46 µM]	·	·	·
CCc1cccc(NC(=O)C(c2ccccc2)N2Cc3ccccc3C2=O)c1 (stereo not drawn)	·	-3.1%[46 µM]	·	·	·
COC(=O)C1=C(C)N(CCc2ccc(OC)cc2)C(=O)C1	10µM*	-4.4%	3.6%	-27.5	-29.6%
CCN1CCN(C(=S)c2ccc([N+](=O)[O-])cc2)CC1	?	-9.9%	-2.6%	11.1	25.1µM*
O=C(Nc1ccccc1)N1CCCC2(CCN(C(=O)c3cc(C(F)(F)F)cc(C(F)(F)F)c3)CC2)C1	4.5%	·	5.4%	·	-9.2%
COc1ccc(-c2nc3cnc(N(C)C)nc3n(CCC#N)c2=O)cc1	?	-10.5%	·	·	·
FC(F)(F)c1nc(SCc2ccc(Cl)cc2)n[nH]1	13.8%[13.5 µM]	·	-3.0%[11.4 µM]	·	-10.1%
COc1cccc(CNC(=O)C(=O)NCCc2ccc(OC)c(OC)c2)c1	?	-8.9%	0.8%	-1.0	-12.5%
CCC1CCCCN1CC(=O)Nc1cc(C)nn1-c1nc(C)cc(C)n1 (stereo not drawn)	14.1µM*	-3.4%	3.8%	?	-13.0%
SMILES	ALDH1A1 block	Lamin A splicing	12-hLO inh	PNC assembly inh	HPGD block
CCOc1cc(/C=C2\SC(=S)N(C(C(=O)O)c3ccccc3)C2=O)ccc1O (stereo not drawn)	31.6µM*	·	·	·	·
Cc1ccsc1/C=N/n1c(-c2ccccc2)n[nH]c1=S	?	2.1%	-1.6%	25.3	12.6µM*
Cc1cc(C)c(NC(=O)CN2C(=O)CCn3nc(-c4cccn4C)cc32)c(C)c1	·	-19.1%[46 µM]	·	·	·
Cc1ccc(CCNC(=O)C2COc3ccccc3C2)cc1 (stereo not drawn)	·	-0.6%[46 µM]	·	·	·
Cc1ccc(-n2[nH]c(C)c(C=Nc3ccc(S(=O)(=O)Nc4nccs4)cc3)c2=O)cc1C	4.2%	-3.4%	0.5%	5.0	?
CCN1C(=O)CS/C1=C(\C#N)S(=O)(=O)c1ccccc1	-12.6%	-9.8%	-4.1%	16.1	-1.4%
Cc1ccc(N=C/C(C(=O)C(F)(F)F)=C(\O)c2ccco2)cc1Cl	2.24µM*	-1.6%	-0.9%	-19.2	·
COc1cc(S(=O)(=O)N2CCCCC2)ccc1NC(=O)c1ccccc1Cl	2µM*	?	-1.1%	-100.0*	-15.9%
CCOC(=O)CCN1C(=O)[C@H]2[C@H]3[C@H](O)[C@H](O)C/C(=N/OC[C@@H](O)COCc4ccco4)[C@H]3CC[C@@H]2C1=O	7.6%[13.5 µM]	·	·	·	·
Cc1ccc2c(c1)N(C(=O)N1CCC(C(=O)NCc3cccc(Br)c3)CC1)CCO2	·	-17.1%[46 µM]	·	·	·
COc1ccc(C(C)=O)cc1COC(=O)CNC(=O)c1ccccc1F	7.08µM*	-9.5%	2.7%	?	?
O=C(c1cnccn1)N1CCC2(CC1)CCN(c1ncccn1)CC2	-1.2%	·	1.9%	·	-13.4%
CC1CCN(c2c(NCc3ccc(C(=O)N4CCc5ccccc54)cc3)c(=O)c2=O)CC1	?	-16.8%	1.4%	?	17.8µM*
CC(C)(C)NC(=O)c1ccc2c(c1)N(CC(=O)N1CCN(c3ccccc3F)CC1)C(=O)C(C)(C)O2	14.1µM*	0.1%	-1.3%	24.0	-6.3%
CC1CCN(C(=S)c2ccc3c(c2)OCO3)CC1	?	2.9%	-16.0%	8.3	28.2µM*
O=C(CNc1ccc2c(c1)OCO2)N/N=C\c1cn(Cc2ccccc2)c2ccccc12	4.47µM*	?	-1.8%	-20.2	-15.8%
CC1=C(C(=O)OCc2ccccc2)C(c2ccccc2)NC(=O)N1CCCCCC(=O)O (stereo not drawn)	-0.1%	-3.7%	-1.0%	-80.2*	-10.2%
CCc1nnc(NC(=O)CSc2nnc(-c3cccnc3)n2CC)s1	-8.9%	?	2.2%	-103.9*	-8.6%
Cc1cccc(-n2c(=S)[nH]c3sc4c(c3c2=O)CCc2ccccc2-4)c1	3.16µM*	·	·	·	·
COc1ccc(O)c(C(=O)C2c3ccccc3C(=O)N2c2ccc(C)cc2)c1 (stereo not drawn)	11.2µM*	-9.4%[46 µM]	·	·	·
CC(C)(C)OC(=O)NCCc1nnc(S(=O)(=O)Cc2ccc(Cl)cc2Cl)o1	2.82µM*	?	-0.8%	-4.5	2.51µM*
